RecA intein inh = Mtb RecA intein splicing inhibition | inhibition, % (no concentration beside the values) | cell-free RecA intein splicing, fluorescence | 0.75% of 290,000 active; in the data active means inhibition above about 30%;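 further: 0% = vehicle wells and 100% = reference inhibitor control wells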
DUSP3 inh = blocks human VHR1 dual specificity phosphatase; P51452; recombinant VHR phosphatase, pNPP absorbance; inhibition, % at 13.3 µM; 0.52% of 290,000 active; AID 1654; in the data active means inhibition above about 50%
Target sequence (P51452 whole entry, looked up): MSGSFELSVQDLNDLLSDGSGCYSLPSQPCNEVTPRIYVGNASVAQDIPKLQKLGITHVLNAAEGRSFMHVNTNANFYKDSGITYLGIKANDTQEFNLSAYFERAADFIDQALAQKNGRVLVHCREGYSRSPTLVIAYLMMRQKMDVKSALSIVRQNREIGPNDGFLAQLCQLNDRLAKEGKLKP
SARS 3CLpro inh = SARS-CoV 3CLpro protease inhibition; P0C6X7; recombinant SARS-CoV 3CLpro, quenched FRET peptide cleavage; inhibition, % at 6 µM; 0.14% of 290,000 active; AID 1706; in the data active means inhibition above about 12%
GDH-TPI counter = GDH-TPI coupled enzyme inhibition counter-screen. GDH-TPI coupled enzyme counterscreen, NADH absorbance. inhibition, % at 4.8 µM. 1.2% of 360,000 active;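 further: 0% = DMSO wells and 100% = wells lacking the enzyme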
FBA Mtb inh = inhibits M. tuberculosis FBA enzyme | P9WQA3 | purified M. tuberculosis FBA, fluorescence read-out | inhibition, % at 1 µM | 2.3% of 360,000 active | AID 588726; in the data active means inhibition above about 27%;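 further: 0% = vehicle and 100% = reference inhibitor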
Target sequence (P9WQA3 whole entry, looked up): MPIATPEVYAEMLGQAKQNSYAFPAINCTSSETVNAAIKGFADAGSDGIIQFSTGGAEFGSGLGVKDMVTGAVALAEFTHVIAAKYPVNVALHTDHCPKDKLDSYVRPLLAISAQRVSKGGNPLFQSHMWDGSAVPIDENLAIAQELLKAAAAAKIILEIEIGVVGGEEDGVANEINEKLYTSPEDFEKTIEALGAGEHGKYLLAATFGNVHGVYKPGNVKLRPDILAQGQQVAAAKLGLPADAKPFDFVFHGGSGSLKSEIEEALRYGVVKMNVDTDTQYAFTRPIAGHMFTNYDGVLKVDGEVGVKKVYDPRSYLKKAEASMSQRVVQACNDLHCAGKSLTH
CCHFV vOTU inh = CCHFV vOTU protease inhibition. Pep-AMC fluorescence. AID 651958. inhibition, % at 11.5 µM. 0.55% of 370,000 active; further: 0% = vehicle wells with enzyme and 100% = no enzyme wells
GFP chromo cs = counter-screen: blocks GFP chromophore formation; shares compounds with RecA intein inh; cell-free GFP chromophore formation, fluorescence; EC50, µM; 83% of 2,100 active; call rule not given here
* = called active by the depositor; u = inconclusive; x = no result given. An excerpt weighted towards active compounds, which were near 4.7% of everything screened. Unless noted, no stated cut-off is given here; in the data, active means inhibition above about 30%; inactive means the rest.

SMILES | RecA intein inh | DUSP3 inh | SARS 3CLpro inh | GDH-TPI counter | FBA Mtb inh | CCHFV vOTU inh | GFP chromo cs
O=C(Nc1ccc2nc3n(c(=O)c2c1)CCCCC3)c1c(F)ccc([N+](=O)[O-])c1F | 59.6* | -1.9 | 6.2 | 1.7 | 1.6 | 8.1 | 24.6*
COc1ccc(OC)c(-c2cc(C(=O)N/N=C(\C)c3cccnc3)c3ccccc3n2)c1 | 1.9 | 22.9 | 0.1 | 9.3 | -2.3 | 6.9 | x
COc1ccc(CN2C(=O)CCC2(C)c2nc3ccccc3[nH]2)cc1 (stereo unspecified) | x | x | x | x | -4.8 | 0.8 | x
Cc1ccc(S(=O)(=O)Cc2cc(F)c([N+](=O)[O-])cc2[N+](=O)[O-])cc1 | 34.6* | 11.5 | 5.2 | -0.4 | -5.0 | x | 22.8*
Fc1ccccc1/C=N/n1cnnc1 | -7.2 | 1.2 | -0.7 | -12.0 | 4.7 | -0.9 | x
COc1cccc(NC(=O)COC(=O)c2cc(=O)c3ccccc3o2)c1 | x | x | x | 1.1 | 4.3 | 1.3 | x
CCOC(=O)/C=c1/s/c(=C/c2ccccc2OC)c(=O)n1CC(=O)N1CCOCC1 | x | x | x | 25.4 | -1.1 | 3.5 | x
Cc1[nH][nH]c(=O)c1C(c1ccc(Cl)cc1)c1c(C)[nH][nH]c1=O | 98.0* | 26.1 | -1.2 | -10.0 | 0.2 | 8.4 | 1.26*
O=C1CCC(NC(=O)Cc2ccccc2)C(=O)N1 (stereo unspecified) | x | x | x | x | x | -3.9 | x
Cc1nn(Cc2ccccc2)c2c1C(c1ccc(Cl)cc1)C(C#N)=C(N)O2 (stereo unspecified) | 59.9* | 8.8 | -3.4 | 7.2 | 3.6 | 19.9 | 16.2*
CCN1CCN(C(c2cccs2)C(C)NC(=O)C(=O)N2CCCCC2)CC1 (stereo unspecified) | -0.9 | 25.3 | 1.0 | 1.7 | -3.0 | 10.3 | x
O=C(Nc1ccc(NC(=O)c2cccs2)cc1Cl)c1ccco1 | -1.8 | 15.4 | 0.1 | 2.5 | 0.0 | -13.7 | x
O=C(OCC(=O)c1ccc(Cl)s1)c1ccc(CO)cc1 | 1.2 | x | x | 8.4 | 3.5 | 4.3 | x
N#CC1=C(N)N(c2ccccc2)C(c2ccccc2)C1(C#N)C#N (stereo unspecified) | 43.4* | 1.5 | 1.1 | 9.5 | 15.5 | -3.8 | 30.8*
O=C(CSc1nc2ccccc2nc1SCC(=O)N1CCOCC1)N1CCOCC1 | 32.4* | 2.3 | -0.9 | 6.0 | -1.0 | 16.5 | >38
O=C(CCN1C(=O)/C(=C/c2cccs2)SC1=S)Nc1cccc(O)c1 | 36.2* | 5.8 | -1.0 | 17.9 | -7.0 | 2.7 | >38
COC(=O)c1ccccc1OC(=O)c1ccc(Br)o1 | 38.4* | -20.9 | 5.0 | 3.4 | -0.7 | -0.2 | >38
O=S(=O)(Nc1c(O)ccc2ccccc12)c1ccc(F)cc1 | 95.4* | x | x | 2.4 | 2.0 | 2.0 | 3.04*
COc1cc(NC2CCCCC2O)c2nc(-c3ccc(Cl)cc3)ccc2c1 (stereo unspecified) | 51.2* | 31.6 | 0.2 | 3.0 | 4.4 | 24.3 | 0.179*
Cc1ccccc1-c1cc2nc(Oc3cccc4ccccc34)n(C)c(=O)c2s1 | x | x | x | 3.1 | -4.4 | 17.2 | x
CC1=NN(Cc2ccccc2)C(=O)C1C(c1ccncc1)C(C#N)C#N (stereo unspecified) | 68.1* | 8.7 | 4.1 | 18.2 | -1.6 | 4.1 | 17.7*
O=C(NCC[C@H]1CC[C@H](NS(=O)(=O)c2ccccc2F)[C@@H](CO)O1)c1ccc(F)cc1 | x | x | x | x | x | 2.6 | x
C#CC(=O)N(c1cc(OC)ccc1OC)C(C(=O)NC1CCCC1)c1cccs1 (stereo unspecified) | 31.3* | 2.7 | 7.9 | 6.6 | -0.5 | x | 2.94*
O=C(O)c1ccc(NC2=C(Cl)C(=O)c3ccccc3C2=O)cc1 | 97.7* | -2.7 | -4.3 | 5.3 | 0.4 | 10.0 | 2.15*
COc1ccc(CCN2C(=S)N(C)C(=O)C2CC(=O)Nc2ccc(OC)cc2)cc1 (stereo unspecified) | 2.1 | 28.2 | 6.1 | 7.5 | -0.8 | 1.6 | x
SMILES | RecA intein inh | DUSP3 inh | SARS 3CLpro inh | GDH-TPI counter | FBA Mtb inh | CCHFV vOTU inh | GFP chromo cs
CN(CC(CC(=O)Nc1nncs1)c1ccccc1)S(=O)(=O)c1ccc(Br)cc1 (stereo unspecified) | 11.0 | 41.8 | -3.4 | -1.0 | -0.8 | 4.2 | x
COc1cc(CN2CCN(Cc3ccc4cc(F)ccc4n3)CC2CCO)cc(OC)c1 (stereo unspecified) | -2.9 | -28.8 | -6.6 | -8.9 | -5.2 | -4.7 | x
CC(=O)N1N=C(c2cccc(NS(C)(=O)=O)c2)CC1c1ccc2c(c1)OCO2 (stereo unspecified) | x | -33.2 | -1.6 | 3.5 | -1.6 | 3.8 | x
CCCCCCSc1nsc(NC(=O)CC(C)C)n1 | -2.3 | -17.2 | 2.0 | 0.6 | -2.6 | 11.4 | x
Cc1nc(COC(=O)c2cc(O)c3ccccc3c2O)cs1 | 56.0* | 21.7 | 1.3 | 3.8 | 2.9 | 21.1 | 6.2*
COC(=O)C1=C(C)NC(=S)NC1c1ccc(OC(=O)c2ccco2)cc1 (stereo unspecified) | 31.0* | 12.9 | -3.4 | 2.5 | 2.0 | -3.4 | >38
Cc1ccc(OCC(=O)NCc2ccccn2)cc1 | 1.0 | 4.4 | -3.5 | -3.2 | -1.2 | 3.3 | x
C/C(CC(=O)Nc1ccccn1)=N\NC(=O)c1ccncc1 | 84.7* | 30.6 | 0.6 | x | x | x | 6.79*
O=C(O)C1Nc2c(O)cc(Cl)c([N+](=O)[O-])c2C2C=CCC12 (stereo unspecified) | 42.8* | 88.8 | 2.4 | 10.5 | -8.5 | 34.8* | 13.1*
C#CCN1CC(N(C)CCOC(=O)c2ccc(F)cc2)CS1(=O)=O (stereo unspecified) | x | x | x | x | x | 3.8 | x
CCOC(=O)Nc1ccc(Oc2ccccc2)cc1 | 11.4 | -0.5 | 4.6 | -13.6 | 5.2 | -1.9 | x
CC(NC(=O)Cn1ncc(Cl)c(Cl)c1=O)C12CC3CC(CC(C3)C1)C2 (stereo unspecified) | 49.0* | -2.7 | -0.8 | 4.3 | -3.8 | x | u
C=CCn1c(Cc2cccs2)nnc1SCC(=O)Nc1ccc(C)cc1 | x | x | x | x | x | 1.3 | x
O=C1CCN(S(=O)(=O)c2ccccc2)N1 | 43.4* | 35.6 | -1.4 | -3.5 | 3.7 | -25.4 | 32.8*
COc1cccc(/C=C2\CC3(OC(=O)c4ccc(F)cc4)CCCN2C3)c1 (stereo unspecified) | x | x | x | x | x | 6.2 | x
Cc1ccc(C2(SCC(N)C(=O)O)c3ccccc3-c3ccccc32)cc1 (stereo unspecified) | x | x | x | 5.2 | 1.1 | 8.6 | x
CC(=O)Nc1ccc(C(=O)NCC2(N3CCCCC3)CCCCC2)cc1 | -1.0 | 6.4 | -1.2 | 2.1 | 5.5 | 13.7 | x
O=[N+]([O-])c1c(NCCCO)cc(Sc2nc3ccccc3s2)c2nonc12 | 25.8 | 1.8 | 3.4 | 9.2 | -14.3 | x | x
Clc1ccc(-n2c(Cc3cccs3)nnc2SC/C=C/c2ccccc2)cc1 | x | x | x | x | x | 4.2 | x
COC(CNc1nc(SC)nc2sc3c(c12)CCN(C)C3)OC | -3.7 | 19.7 | 1.9 | -1.0 | 22.2 | -39.7 | x
Cc1nn(Cc2ccccc2)c2c1C(c1ccncc1)C(C#N)=C(N)O2 (stereo unspecified) | 67.3* | 2.8 | x | -2.0 | 0.5 | 3.5 | 18.4*
CCc1ccc(NS(=O)(=O)c2c(C(=O)N3CCOCC3)c(C)n(C)c2C)cc1 | 0.0 | 7.8 | 2.6 | 7.8 | 0.0 | 9.7 | x
CCCCCCCCN1C(=O)[C@H](CC(=O)NCCC(C)C)C[C@@]2(C(=O)OC)CCCCC=C12 | x | x | x | x | x | 23.6 | x
COCCNC(=O)c1noc2c1CCc1cc(OC)ccc1-2 | 3.0 | -9.6 | 4.3 | 10.7 | 2.4 | 3.4 | x

From PubChem BioAssay
